# In paper PMC7862700, “An all-to-all approach to the identification of sequence-specific readers for epigenetic DNA modifications on cytosine”:
# How the values were obtained:
# Assay in all cases: DAPPL (digital affinity profiling via proximity ligation, sequencing); 10 mM Tris-HCl pH 7.5, 50 mM NaCl, 1 mM DTT, 4% glycerol, room temperature, 30 min; GST-TFs on glutathione beads, 16-mer random dsDNA library, 0.1% formaldehyde crosslink after washing; high values mean tight binding
# FEV = target: T1, FEV (Homo sapiens, UniProt Q99581 1-238); conditions: protein: recombinant; tags: N-terminal GST; dsDNA, one strand shown
# T1 sequence: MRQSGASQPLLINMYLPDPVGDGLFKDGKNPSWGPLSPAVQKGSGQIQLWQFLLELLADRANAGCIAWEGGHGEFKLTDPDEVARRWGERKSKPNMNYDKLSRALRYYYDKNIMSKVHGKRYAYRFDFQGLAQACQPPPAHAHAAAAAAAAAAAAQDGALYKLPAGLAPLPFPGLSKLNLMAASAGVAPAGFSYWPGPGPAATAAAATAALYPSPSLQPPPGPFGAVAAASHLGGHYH
# Outline: (§1)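 Beads coated with glutathione captured GST-fused human transcription factors that had been expressed in yeast, and the factors were then given DNA barcodes and pooled with a tag-only sample. The pools were incubated with 200 nmole of a random double-stranded 16-mer DNA library in Tris/NaCl/DTT/glycerol buffer for 30 min at room temperature, washed, crosslinked with 0.1% formaldehyde and proximity-ligated with BsaI/T4 ligase at 37 °C for 1 h. PCR amplification and Illumina NextSeq500 sequencing came last. Binding signal is each hexamer's read frequency for a factor divided by its frequency for the tag-only sample.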
# ETV5 = ETV5 (Homo sapiens, UniProt P41161 1-510); conditions: protein: recombinant; tags: N-terminal GST; dsDNA, one strand shown
# Outline: as §1
# HSF1 = HSF1 (Homo sapiens, UniProt Q00613 1-529); conditions: protein: recombinant; tags: N-terminal GST; chain copies: 3; dsDNA, one strand shown
# Outline: as §1
# SPIC = target: T2, SPIC (Homo sapiens, UniProt Q8N5J4 1-248); conditions: protein: recombinant; tags: N-terminal GST; dsDNA, one strand shown
# T2 sequence: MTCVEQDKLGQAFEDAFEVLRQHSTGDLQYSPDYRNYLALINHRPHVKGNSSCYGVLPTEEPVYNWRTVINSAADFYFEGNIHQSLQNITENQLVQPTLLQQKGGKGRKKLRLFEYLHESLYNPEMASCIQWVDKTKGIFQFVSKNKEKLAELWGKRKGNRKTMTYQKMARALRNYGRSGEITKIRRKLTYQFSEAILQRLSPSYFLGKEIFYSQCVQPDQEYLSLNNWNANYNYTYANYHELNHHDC
# Outline: as §1
# ELF4 = ELF4 (Homo sapiens, UniProt Q99607 1-663); conditions: protein: recombinant; tags: N-terminal GST; dsDNA, one strand shown
# Outline: as §1
# ELK4 = target: T3, ELK4 (Homo sapiens, UniProt P28324-2 1-405); conditions: protein: recombinant; tags: N-terminal GST; dsDNA, one strand shown
# T3 sequence: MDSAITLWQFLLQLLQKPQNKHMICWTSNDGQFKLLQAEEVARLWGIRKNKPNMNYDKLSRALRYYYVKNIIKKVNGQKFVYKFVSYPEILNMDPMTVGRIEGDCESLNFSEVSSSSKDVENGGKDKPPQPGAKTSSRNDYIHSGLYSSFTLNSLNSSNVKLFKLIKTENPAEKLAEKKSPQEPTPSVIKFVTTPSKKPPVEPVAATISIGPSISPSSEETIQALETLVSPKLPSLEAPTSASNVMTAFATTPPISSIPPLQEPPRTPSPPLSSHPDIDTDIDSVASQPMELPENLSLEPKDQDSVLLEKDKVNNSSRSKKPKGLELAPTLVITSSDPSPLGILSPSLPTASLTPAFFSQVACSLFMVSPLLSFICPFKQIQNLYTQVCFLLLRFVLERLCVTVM
# Outline: as §1
# ETV2 = target: T4, ETV2 (Homo sapiens, UniProt O00321 1-342); conditions: protein: recombinant; tags: N-terminal GST; dsDNA, one strand shown
# T4 sequence: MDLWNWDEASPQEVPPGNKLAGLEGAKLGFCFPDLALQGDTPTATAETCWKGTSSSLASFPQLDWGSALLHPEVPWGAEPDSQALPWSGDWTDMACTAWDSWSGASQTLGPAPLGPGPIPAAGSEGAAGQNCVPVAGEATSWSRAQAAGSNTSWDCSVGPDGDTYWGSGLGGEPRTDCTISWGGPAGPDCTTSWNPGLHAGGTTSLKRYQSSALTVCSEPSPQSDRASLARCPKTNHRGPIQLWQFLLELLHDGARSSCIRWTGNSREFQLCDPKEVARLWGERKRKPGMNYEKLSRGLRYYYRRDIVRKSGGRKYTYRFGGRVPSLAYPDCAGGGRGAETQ
# Outline: as §1
# ELF3 = target: T5, ELF3 (Homo sapiens, UniProt P78545 1-371); conditions: protein: recombinant; tags: N-terminal GST; dsDNA, one strand shown
# T5 sequence: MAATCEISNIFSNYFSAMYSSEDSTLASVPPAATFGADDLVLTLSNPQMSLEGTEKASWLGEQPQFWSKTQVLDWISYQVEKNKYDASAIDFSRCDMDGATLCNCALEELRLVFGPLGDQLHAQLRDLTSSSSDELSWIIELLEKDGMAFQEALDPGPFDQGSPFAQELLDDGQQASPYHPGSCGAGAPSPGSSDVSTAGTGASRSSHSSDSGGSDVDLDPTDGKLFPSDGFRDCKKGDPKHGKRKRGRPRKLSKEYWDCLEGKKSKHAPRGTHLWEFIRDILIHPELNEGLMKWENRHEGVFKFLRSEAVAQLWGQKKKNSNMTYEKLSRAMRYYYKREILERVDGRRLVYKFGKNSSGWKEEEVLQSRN
# Outline: as §1
# CRX = CRX (Homo sapiens, UniProt O43186 1-299); conditions: protein: recombinant; tags: N-terminal GST; dsDNA, one strand shown
# Outline: as §1
# ETV1 = ETV1 (Homo sapiens, UniProt P50549 1-477); conditions: protein: recombinant; tags: N-terminal GST; dsDNA, one strand shown
# Outline: as §1
# ERF = target: T6, ERF (Homo sapiens, UniProt P50548 1-548); conditions: protein: recombinant; tags: N-terminal GST; dsDNA, one strand shown
# T6 sequence: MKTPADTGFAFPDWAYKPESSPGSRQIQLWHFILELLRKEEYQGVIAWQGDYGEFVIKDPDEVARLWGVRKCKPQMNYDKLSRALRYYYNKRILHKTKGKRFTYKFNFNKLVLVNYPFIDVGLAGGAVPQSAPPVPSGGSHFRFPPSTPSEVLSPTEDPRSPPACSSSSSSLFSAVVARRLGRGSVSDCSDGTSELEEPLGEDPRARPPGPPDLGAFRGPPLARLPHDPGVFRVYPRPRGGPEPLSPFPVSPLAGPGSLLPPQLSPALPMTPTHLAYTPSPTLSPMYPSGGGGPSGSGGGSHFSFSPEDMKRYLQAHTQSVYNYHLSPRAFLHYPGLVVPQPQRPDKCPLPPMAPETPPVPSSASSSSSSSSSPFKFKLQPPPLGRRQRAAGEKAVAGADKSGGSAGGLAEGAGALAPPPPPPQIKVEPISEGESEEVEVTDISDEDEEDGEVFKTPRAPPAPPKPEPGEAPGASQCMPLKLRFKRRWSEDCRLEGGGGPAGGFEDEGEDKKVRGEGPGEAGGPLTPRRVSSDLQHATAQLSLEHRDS
# Outline: as §1
# ETV3L = target: T7, ETV3L (Homo sapiens, UniProt Q6ZN32 1-361); conditions: protein: recombinant; tags: N-terminal GST; dsDNA, one strand shown
# T7 sequence: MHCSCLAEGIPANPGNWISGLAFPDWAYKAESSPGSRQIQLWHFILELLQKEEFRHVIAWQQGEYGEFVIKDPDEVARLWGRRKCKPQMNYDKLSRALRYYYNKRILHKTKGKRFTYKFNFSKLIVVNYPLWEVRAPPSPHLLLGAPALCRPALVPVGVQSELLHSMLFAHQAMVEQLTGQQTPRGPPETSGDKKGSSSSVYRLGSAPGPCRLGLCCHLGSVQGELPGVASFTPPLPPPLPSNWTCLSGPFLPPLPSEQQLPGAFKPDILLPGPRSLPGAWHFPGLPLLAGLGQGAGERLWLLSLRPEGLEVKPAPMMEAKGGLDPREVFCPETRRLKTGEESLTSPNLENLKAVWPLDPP
# Outline: as §1
# ETS2 = target: T8, ETS2 (Homo sapiens, UniProt P15036 1-469); conditions: protein: recombinant; tags: N-terminal GST; dsDNA, one strand shown
# T8 sequence: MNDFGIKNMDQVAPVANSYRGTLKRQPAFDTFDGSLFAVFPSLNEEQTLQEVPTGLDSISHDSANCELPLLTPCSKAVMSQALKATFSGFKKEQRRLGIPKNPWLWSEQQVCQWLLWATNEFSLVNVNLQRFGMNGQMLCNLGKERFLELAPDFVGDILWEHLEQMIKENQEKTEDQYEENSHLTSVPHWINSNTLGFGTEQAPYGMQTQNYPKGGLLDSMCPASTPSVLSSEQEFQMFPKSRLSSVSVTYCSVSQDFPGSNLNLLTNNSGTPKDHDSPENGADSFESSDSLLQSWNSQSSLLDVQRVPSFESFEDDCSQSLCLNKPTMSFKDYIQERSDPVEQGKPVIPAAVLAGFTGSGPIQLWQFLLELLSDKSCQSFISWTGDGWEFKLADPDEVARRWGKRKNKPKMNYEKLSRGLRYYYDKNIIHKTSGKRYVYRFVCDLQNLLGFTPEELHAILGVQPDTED
# Outline: as §1
# SPDEF = target: T9, SPDEF (Homo sapiens, UniProt O95238 1-335); conditions: protein: recombinant; tags: N-terminal GST; dsDNA, one strand shown
# T9 sequence: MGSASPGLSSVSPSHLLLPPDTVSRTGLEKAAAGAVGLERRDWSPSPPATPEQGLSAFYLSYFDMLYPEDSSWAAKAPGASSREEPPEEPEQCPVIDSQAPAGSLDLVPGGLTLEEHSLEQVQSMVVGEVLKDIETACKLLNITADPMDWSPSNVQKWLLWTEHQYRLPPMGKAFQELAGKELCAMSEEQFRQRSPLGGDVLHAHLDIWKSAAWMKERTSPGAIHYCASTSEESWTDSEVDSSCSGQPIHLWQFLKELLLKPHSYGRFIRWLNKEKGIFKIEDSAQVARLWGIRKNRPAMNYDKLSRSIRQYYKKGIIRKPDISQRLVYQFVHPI
# Outline: as §1
# ETV7 = target: T10, ETV7 (Homo sapiens, UniProt Q9Y603 1-341); conditions: protein: recombinant; tags: N-terminal GST; dsDNA, one strand shown
# T10 sequence: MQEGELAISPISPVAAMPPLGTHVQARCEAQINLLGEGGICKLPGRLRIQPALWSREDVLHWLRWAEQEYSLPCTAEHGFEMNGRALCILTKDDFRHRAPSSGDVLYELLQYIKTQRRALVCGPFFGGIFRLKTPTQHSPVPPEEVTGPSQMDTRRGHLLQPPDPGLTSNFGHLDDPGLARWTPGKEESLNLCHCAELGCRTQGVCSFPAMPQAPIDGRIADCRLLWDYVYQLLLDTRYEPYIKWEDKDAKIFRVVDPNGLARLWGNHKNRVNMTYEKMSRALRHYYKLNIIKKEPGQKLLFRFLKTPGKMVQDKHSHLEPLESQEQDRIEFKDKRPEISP
# Outline: as §1
# ELF5 = target: T11, ELF5 (Homo sapiens, UniProt Q9UKW6-2 1-255); conditions: protein: recombinant; tags: N-terminal GST; dsDNA, one strand shown
# T11 sequence: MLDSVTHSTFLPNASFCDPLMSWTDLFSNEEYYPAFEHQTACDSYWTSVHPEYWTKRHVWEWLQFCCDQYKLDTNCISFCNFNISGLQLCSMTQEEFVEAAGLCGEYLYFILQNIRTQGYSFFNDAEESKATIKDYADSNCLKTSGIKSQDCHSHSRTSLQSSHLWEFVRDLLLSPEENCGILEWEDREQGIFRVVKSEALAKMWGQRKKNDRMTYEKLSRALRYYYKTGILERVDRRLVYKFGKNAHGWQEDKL
# Outline: as §1
# ETV3 = target: T12, ETV3 (Homo sapiens, UniProt P41162-2 1-143); conditions: protein: recombinant; tags: N-terminal GST; dsDNA, one strand shown
# T12 sequence: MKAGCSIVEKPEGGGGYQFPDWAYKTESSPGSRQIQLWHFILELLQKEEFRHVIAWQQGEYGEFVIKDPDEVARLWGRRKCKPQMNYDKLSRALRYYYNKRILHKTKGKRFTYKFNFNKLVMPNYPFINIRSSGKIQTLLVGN
# Outline: as §1
# ETV6 = ETV6 (Homo sapiens, UniProt P41212 1-452); conditions: protein: recombinant; tags: N-terminal GST; dsDNA, one strand shown
# Outline: as §1
# ETV1, sequence (P50549 whole entry): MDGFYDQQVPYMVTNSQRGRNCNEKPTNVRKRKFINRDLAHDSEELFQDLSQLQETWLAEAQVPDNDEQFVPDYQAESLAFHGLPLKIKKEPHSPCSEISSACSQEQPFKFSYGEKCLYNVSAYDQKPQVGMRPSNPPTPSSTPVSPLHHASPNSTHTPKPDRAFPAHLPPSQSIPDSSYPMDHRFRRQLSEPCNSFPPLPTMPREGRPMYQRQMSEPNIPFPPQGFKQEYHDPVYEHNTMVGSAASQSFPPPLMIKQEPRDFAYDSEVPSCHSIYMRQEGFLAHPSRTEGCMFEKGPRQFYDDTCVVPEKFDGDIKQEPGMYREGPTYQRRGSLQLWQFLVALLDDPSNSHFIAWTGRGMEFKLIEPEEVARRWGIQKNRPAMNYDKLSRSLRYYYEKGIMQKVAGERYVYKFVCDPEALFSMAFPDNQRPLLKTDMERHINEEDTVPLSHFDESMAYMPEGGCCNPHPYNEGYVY
# CRX, sequence (O43186 whole entry): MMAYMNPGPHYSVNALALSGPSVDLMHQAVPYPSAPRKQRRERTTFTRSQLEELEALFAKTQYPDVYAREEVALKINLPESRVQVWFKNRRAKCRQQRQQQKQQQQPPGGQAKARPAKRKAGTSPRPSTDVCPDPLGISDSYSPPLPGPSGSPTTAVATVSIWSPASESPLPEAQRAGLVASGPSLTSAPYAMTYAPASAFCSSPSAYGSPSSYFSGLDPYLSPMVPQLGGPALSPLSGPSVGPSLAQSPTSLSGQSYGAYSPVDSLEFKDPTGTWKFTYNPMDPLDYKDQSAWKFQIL
# ETV5, sequence (P41161 whole entry): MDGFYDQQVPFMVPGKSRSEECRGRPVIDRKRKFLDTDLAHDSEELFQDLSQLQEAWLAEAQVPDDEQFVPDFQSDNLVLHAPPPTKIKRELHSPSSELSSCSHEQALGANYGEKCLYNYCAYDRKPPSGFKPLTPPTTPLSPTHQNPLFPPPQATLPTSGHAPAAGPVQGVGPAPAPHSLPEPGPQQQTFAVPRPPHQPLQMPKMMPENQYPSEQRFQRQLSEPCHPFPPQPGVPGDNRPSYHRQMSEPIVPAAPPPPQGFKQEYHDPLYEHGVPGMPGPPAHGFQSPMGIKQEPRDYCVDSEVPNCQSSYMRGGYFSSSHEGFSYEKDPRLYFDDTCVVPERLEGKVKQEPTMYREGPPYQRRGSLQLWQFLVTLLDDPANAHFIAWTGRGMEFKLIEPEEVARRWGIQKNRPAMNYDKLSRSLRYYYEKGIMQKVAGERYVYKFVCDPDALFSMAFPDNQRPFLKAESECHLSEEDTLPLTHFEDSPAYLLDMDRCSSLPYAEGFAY
# HSF1, sequence (Q00613 whole entry): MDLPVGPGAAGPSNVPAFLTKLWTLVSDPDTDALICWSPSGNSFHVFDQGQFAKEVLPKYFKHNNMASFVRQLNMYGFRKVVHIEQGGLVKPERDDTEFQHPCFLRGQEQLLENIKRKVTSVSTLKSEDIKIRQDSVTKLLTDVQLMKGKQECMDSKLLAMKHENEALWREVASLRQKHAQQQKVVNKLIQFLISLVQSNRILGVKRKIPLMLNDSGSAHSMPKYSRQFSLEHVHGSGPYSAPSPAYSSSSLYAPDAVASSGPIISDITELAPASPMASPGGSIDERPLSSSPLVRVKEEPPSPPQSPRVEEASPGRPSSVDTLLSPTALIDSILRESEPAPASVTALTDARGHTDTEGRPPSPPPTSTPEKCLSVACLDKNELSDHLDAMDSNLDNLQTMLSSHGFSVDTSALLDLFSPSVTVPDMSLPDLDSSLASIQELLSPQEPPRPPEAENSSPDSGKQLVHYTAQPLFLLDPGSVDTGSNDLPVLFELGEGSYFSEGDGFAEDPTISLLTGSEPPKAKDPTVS
# ELF4, sequence (Q99607 whole entry): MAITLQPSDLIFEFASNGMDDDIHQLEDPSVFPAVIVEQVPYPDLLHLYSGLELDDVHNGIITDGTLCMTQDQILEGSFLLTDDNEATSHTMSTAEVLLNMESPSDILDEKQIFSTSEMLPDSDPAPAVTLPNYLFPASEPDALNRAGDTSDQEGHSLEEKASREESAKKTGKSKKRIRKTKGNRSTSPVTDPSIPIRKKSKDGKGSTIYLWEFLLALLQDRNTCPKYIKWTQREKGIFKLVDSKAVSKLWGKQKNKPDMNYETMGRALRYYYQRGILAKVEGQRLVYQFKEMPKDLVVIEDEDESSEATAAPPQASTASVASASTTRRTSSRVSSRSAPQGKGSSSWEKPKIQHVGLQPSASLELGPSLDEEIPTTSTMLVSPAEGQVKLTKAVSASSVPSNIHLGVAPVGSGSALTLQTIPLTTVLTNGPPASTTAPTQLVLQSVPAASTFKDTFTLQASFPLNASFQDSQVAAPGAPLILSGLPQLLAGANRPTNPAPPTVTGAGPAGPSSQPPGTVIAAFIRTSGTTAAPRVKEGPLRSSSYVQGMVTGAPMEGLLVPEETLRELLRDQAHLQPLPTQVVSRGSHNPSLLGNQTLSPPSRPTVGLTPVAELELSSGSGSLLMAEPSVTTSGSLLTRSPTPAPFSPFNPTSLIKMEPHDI
# ETV6, sequence (P41212 whole entry): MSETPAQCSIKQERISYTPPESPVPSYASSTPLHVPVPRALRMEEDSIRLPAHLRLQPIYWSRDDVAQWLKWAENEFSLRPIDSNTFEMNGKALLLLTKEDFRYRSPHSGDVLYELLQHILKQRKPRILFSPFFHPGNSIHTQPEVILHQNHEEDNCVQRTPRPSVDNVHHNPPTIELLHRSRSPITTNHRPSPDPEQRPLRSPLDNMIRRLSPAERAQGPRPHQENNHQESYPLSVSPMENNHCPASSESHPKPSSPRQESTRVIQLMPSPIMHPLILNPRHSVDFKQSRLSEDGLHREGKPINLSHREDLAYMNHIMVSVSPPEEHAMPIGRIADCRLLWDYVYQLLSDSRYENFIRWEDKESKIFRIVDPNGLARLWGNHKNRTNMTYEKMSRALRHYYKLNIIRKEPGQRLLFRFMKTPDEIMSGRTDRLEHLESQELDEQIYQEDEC
sequence,measurement,setting,value
GTGGCT,binding signal,FEV,"1.19 fold enrichment (6-mer frequency, TF over GST control)"
same,binding signal,ETV5,"1.13 fold enrichment (6-mer frequency, TF over GST control)"
same,binding signal,HSF1,"1.05 fold enrichment (6-mer frequency, TF over GST control)"
same,binding signal,SPIC,"1.23 fold enrichment (6-mer frequency, TF over GST control)"
same,binding signal,ELF4,"1.1 fold enrichment (6-mer frequency, TF over GST control)"
same,binding signal,ELK4,"1.31 fold enrichment (6-mer frequency, TF over GST control)"
same,binding signal,ETV2,"1.17 fold enrichment (6-mer frequency, TF over GST control)"
same,binding signal,ELF3,"1.26 fold enrichment (6-mer frequency, TF over GST control)"
same,binding signal,CRX,"1.18 fold enrichment (6-mer frequency, TF over GST control)"
same,binding signal,ETV1,"1.19 fold enrichment (6-mer frequency, TF over GST control)"
same,binding signal,ERF,"1.18 fold enrichment (6-mer frequency, TF over GST control)"
same,binding signal,ETV3L,"1.07 fold enrichment (6-mer frequency, TF over GST control)"
same,binding signal,ETS2,"1.14 fold enrichment (6-mer frequency, TF over GST control)"
same,binding signal,SPDEF,"1.03 fold enrichment (6-mer frequency, TF over GST control)"
same,binding signal,ETV7,"1.1 fold enrichment (6-mer frequency, TF over GST control)"
same,binding signal,ELF5,"1.03 fold enrichment (6-mer frequency, TF over GST control)"
same,binding signal,ETV3,"1.12 fold enrichment (6-mer frequency, TF over GST control)"
same,binding signal,ETV6,"1.07 fold enrichment (6-mer frequency, TF over GST control)"
